Unmarked numbers belong to inactive results. No rule for the calls is given here.

Sequence of Pantothenate synthetase (Mycobacterium tuberculosis (strain ATCC 25618 / H37Rv)) (P9WIL5 whole entry, looked up): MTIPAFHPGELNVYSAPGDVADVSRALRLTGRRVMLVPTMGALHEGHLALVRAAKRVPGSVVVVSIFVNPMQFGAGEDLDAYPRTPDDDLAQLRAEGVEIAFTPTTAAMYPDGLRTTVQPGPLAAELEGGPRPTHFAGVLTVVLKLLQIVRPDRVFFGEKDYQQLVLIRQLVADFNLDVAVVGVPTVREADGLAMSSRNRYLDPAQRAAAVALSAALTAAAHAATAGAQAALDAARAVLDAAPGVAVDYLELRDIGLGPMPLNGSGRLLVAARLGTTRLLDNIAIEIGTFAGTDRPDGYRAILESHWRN

The experiment addresses Pantothenate synthetase (Mycobacterium tuberculosis (strain ATCC 25618 / H37Rv)) (UniProt P9WIL5). Kind of experiment: Recombinant Mtb pantothenate synthetase (PanC) inhibitors, coupled enzyme, confirmatory (AID 375).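 Also: 0% = full reaction with vehicle and 100% = no enzyme background.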 As to conditions: coupled enzyme assay; at 10 µM, stronger effect = higher value.
As a reminder, the inhibition is how much of the control response was suppressed. Regarding `Cc1cccc(-n2ncc3c(NCc4ccccn4)ncnc32)c1`, the inhibition was 6%.
As for `CSc1nc2c(c(=O)n1C)SC(C)C2` (centres undefined), the figure is 0%; as for `Cc1ccc(O)c(C(CC(=O)N2CCCC2)c2ccccc2)c1` (centres undefined), 0%; as for `O=C1CC(c2ccc(S(=O)(=O)N3CCN(c4ccccc4)CC3)cc2)CN1` (centres undefined), 0%.
Next, `CCOC(=O)C1=C(C)NC(SC(C)=O)=NC1c1ccc(OC(C)=O)c(OC)c1` (centres undefined): 4%.
As for `Cc1ccc(N(C(=O)C2CCC(=O)N2)C2(C(=O)NC3CCCCC3)CCCCC2)cc1` (centres undefined), the figure is 2%; as for `C[C@@H]1C[C@H]2[C@@H]3CCC4=CC(=O)C=C[C@]4(C)[C@@]3(F)[C@@H](O)C[C@]2(C)[C@H]1C(=O)CO`, 1%.
For the molecule `CC(=O)Nc1ccc(OCC(O)CN2CCN(c3cccc(Cl)c3)CC2)cc1` (centres undefined), the inhibition is 3%.
As for `c1coc(CN(Cc2cccs2)Cc2nnnn2C2CCCCC2)c1`, the figure is 0%; as for `COc1ccc(N2CCN(C(=O)CCNS(=O)(=O)c3ccc(Br)s3)CC2)cc1`, 3%.
As for `C/C=C/Cn1c(SCCCc2ccccc2)nc2c1c(=O)[nH]c(=O)n2C`, the figure is 0%.
Consider `CCOC(=O)c1cnc(SCC)[nH]c1=O`, for which the inhibition is 0%.
Next, `CCCCc1cc(=O)oc2cc(OCC(=O)N(CC)CC)c(Cl)cc12`: 0%; `COc1cc(C2N3CC4(C)CN2CC(C)(C3)C4)ccc1O` (centres undefined): 0%; `O=C(CN1C(=O)NC(Cc2ccccc2)C1=O)Nc1ccccc1` (centres undefined): 0%.
With `CCCCCCn1c(SCC(=O)OC)nc2c1c(=O)[nH]c(=O)n2C`, the inhibition is 0%.
As for `Nn1cc(-c2ccccc2)nc1SCC(=O)N1CCN(S(=O)(=O)c2ccccc2)CC1`, the figure is 0%.
For the molecule `CCOC(=O)c1cc2c(=O)n3cccc(C)c3nc2n(CCc2ccccc2)c1=N`, the inhibition is 0%.
As for `CCOC(=O)N1CCC(NC(=O)C2CCCN(C(=O)c3cc4sccc4n3C)C2)CC1` (centres undefined), the figure is 0%; as for `CCCCn1cnc2c1c(=O)n(C)c(=O)n2C`, 2%; as for `Cc1c(C)[n+](=O)c2c(n1[O-])CCCCC2`, 1%.
On to `COc1ccc(-c2noc(CN(C(=O)C(C)(C)C)C(C)C)n2)cc1`, for which the inhibition is 0%.
As for `CCCNC(=O)Nc1ccccc1C(=O)Nc1ccc(OC)cc1`, the figure is 2%; as for `O=C1NCC(COCc2ccccc2)O1` (centres undefined), 3%.
Consider `COc1cccc(Nc2nc(=O)[nH]nc2C)c1`, for which the inhibition was 8%.
Regarding `CCS(=O)(=O)CCn1c([N+](=O)[O-])cnc1C`, the inhibition is 7%.
In the case of `Cc1cc(C(=O)CSCc2nnc3n(CCC(C)C)c(=O)c4ccccc4n23)c(C)n1C`, the inhibition is 8%.
Next, `COc1cc(OC)c(-c2nn3c(C4CCCCC4)nnc3s2)cc1OC`: 0%; `Fc1ccccc1-c1nc(-c2ccccc2)no1`: 5%.
Consider `CCCCn1nnnc1SCC(=O)Nc1cccc(C)n1`, for which the inhibition is 1%.
Regarding `Cc1ccc(CCNC(=O)C2CCN(S(=O)(=O)c3ccc4c(c3)CCC(=O)N4)CC2)cc1`, the inhibition was 0%.
As to `CC1(C)COCN1S(=O)(=O)c1ccc(C(=O)Nc2nnc(-c3ccc(Cl)s3)o2)cc1`, the inhibition is 4%.
Next, `CN(C)CC(O)COc1ccc(-c2ccc(C#N)cc2)cc1` (centres undefined): 3%.
Next, `O=C(CCNC(=O)Cn1ccc2ccccc2c1=O)NCCN1CCc2ccccc2C1`: 3%.
With `CCOC(=O)c1[nH]nc(-c2c(O)cc(C)cc2O)c1-c1csc(C)n1`, the inhibition was 0%.
Turning to `Cc1cc(C(F)(F)F)c2c(C)nn(CCc3nn[nH]n3)c2n1`, the inhibition was 0%.
As for `COc1ccc(OC)c(C2=NOC(C(=O)Nc3cccnc3)C2)c1` (centres undefined), the inhibition was 0%.
Next, `N[C@@H](Cc1ccccc1)c1nnc2sc(SCc3ccccc3)nn12`: 1%; `CC(NS(=O)(=O)c1ccccc1)C(c1cccs1)N1CCN(C)CC1` (centres undefined): 4%.

The values are drawn from PubChem BioAssay.
